Source: PubChem BioAssay (NCATS)
Where “and” joins values, the source holds several entries; their conditions need not be identical. Equal values may be shown once. Inconclusive results are not listed. Calls of active or inactive are those of the source. The call rests on the fitted dose curve; in most records, active means well fitted inhibition curve with a large enough effect; inconclusive means small, poorly fitted or top-dose-only effect; inactive means no such curve, though single readings can be large or run the other way.
On the % scale 0 is the no-effect control and ±100 the full control effect; potency means the concentration at half of the fitted maximal effect.

Assay: Primary qHTS for inhibitors of nuclear receptor binding SET domain protein 2 (NSD2) in an RCH-ACV wild type WT cells (2C) (AID 1645877); further: nearly all actives have a fitted effect of over 70% in size
Details: RCH-ACV (leukaemia line) NSD2 WT (2C) viability, CellTiter-Glo, 72 h; series mostly up to 44.9 µM; activity change, negative = cell killing: at the top concentration
For `COc1cccc(OCCCN)c1-c1cc(Nc2cnc(C#N)cn2)n[nH]1`, the Potency was 10.3 nM (active).
In the case of `CN[C@H]1CC[C@@H](c2ccc(Cl)c(Cl)c2)c2ccccc21`, the Potency is reported as 2.66 µM (active) and 9.34 µM (active).
In the case of `CN(C)C(=O)Nc1cc(-c2ccccc2)ccc1N(C)C`, the “activity change, negative = cell killing” value is reported as -48.1% (inactive).
For `O=S(=O)(Cc1ccccc1)Nc1ccc(-c2ccc3c(cnn3-c3ccc(F)cc3)c2)c(C(F)(F)F)c1`, the Potency was 183 nM (active).
With `Cc1ccc(NC(=O)N2CCN(c3nc(N)nc4sc(-c5cccnc5)nc34)CC2)cc1` the Potency was 230 nM (active).
In the case of `Cc1[nH]c(/C=C2\C(=O)Nc3cc(-c4ccccc4)ccc32)c(C)c1CCC(=O)O`, the Potency is reported as 23000 nM (active).
For `NCCOc1cc(C(=O)Nc2cc(OCCN)c3ccccc3n2)nc(C(=O)Nc2cc(OCCN)c3ccccc3n2)c1`, the Potency was 5.78 µM (active) and 8.33 µM (active).
